The source made the active and inactive calls. How the source made its calls: active means hit-call score of the fitted dose curve at least 0.9, where 1 is the maximum; inactive means score below 0.9.

The nature of this test: ATG_PBREM_CIS: Attagene CIS-FACTORIAL HepG2 Assay for human Phenobarbital-responsive Enhancer Module (PBREM) (AID 2282955). The following applies: HepG2 PBREM cis-reporter, Attagene multiplexed transcription; actives raise or lower the signal. Summed up:
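HepG2, transient MRTU transfection, 24 h dosing; RNA → oligo(dT) RT → PCR → 6-FAM extension → HpaI → CE. Bidirectional fit vs DMSO.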
In the case of `N#CCCC(Br)(C#N)CBr` (configuration not stated), the result was inactive.
The same measure, in the same setting: as for `O=C(NC(=O)c1c(F)cccc1F)Nc1cc(Cl)c(Oc2ncc(C(F)(F)F)cc2Cl)c(Cl)c1`, the entry is “inactive”; as for `Cc1cc(SCc2sc(-c3ccc(C(F)(F)F)c(F)c3)nc2C)ccc1OCC(=O)O`, “inactive”.
The same measure, in the same setting: as for `ClCc1ccccc1CCl`, the entry is “inactive”; as for `N#Cc1ccc(Cl)cc1`, “inactive”.
Same read-out and setting: as for `O=C1C=CC(=O)c2ccccc21`, the entry is “inactive”; as for `CC(O)(CS(=O)(=O)c1ccc(F)cc1)C(=O)Nc1ccc(C#N)c(C(F)(F)F)c1` (configuration not stated), “inactive”; as for `CCOC(=O)CC(=O)CCl`, “inactive”.
For `O=C(NC(=O)c1c(F)cccc1F)Nc1cc(Cl)c(OC(F)(F)C(F)C(F)(F)F)cc1Cl` (configuration not stated), the result was inactive.
The same measure, in the same setting: under `C=CC(=O)NC(C)(C)CC(C)=O` stands “inactive”.
Still for that read-out and setting: as for `CC(C)CP(=S)(S)CC(C)C`, the entry is “inactive”; as for `Cc1cc(C(F)(C(F)(F)F)C(F)(F)F)ccc1NC(=O)c1cccc(I)c1C(=O)NC(C)(C)CS(C)(=O)=O`, “inactive”.
Turning to `O=S1OC[C@@H]2[C@H](CO1)[C@]1(Cl)C(Cl)=C(Cl)[C@@]2(Cl)C1(Cl)Cl` (some centres not stated), the AC50 was 26400 nM (active).
For `CC1(C)[C@H](/C=C2\CCSC2=O)[C@@H]1C(=O)OCc1coc(Cc2ccccc2)c1`, the AC50 was 313 nM (active).
Turning to `CNC(=O)CSP(=O)(OC)OC`, the result was inactive.
For `c1csc(-c2ccc(-c3cccs3)s2)c1`, the AC50 was 2580 nM (active).
On to `C1CCC(C2CCCCC2)CC1`, for which the result was inactive.
On the same count and under the same terms, as for `NC(=O)c1ccc(N)nc1`, the entry is “inactive”.
Still for that read-out and setting: under `CC(F)(F)CC(F)(F)F` stands “inactive”.
As for `C=CC(=O)[O][Sn]([CH2]CCC)([CH2]CCC)[CH2]CCC`, the concentration at half-maximal activity (AC50) was 321 nM (active).
In the case of `O=S(=O)(C(Cl)(Cl)Cl)C(Cl)(Cl)Cl`, the outcome was inactive.
In the case of `COC(=O)c1cc(Oc2ccc(Cl)cc2Cl)ccc1[N+](=O)[O-]`, the AC50 was 11800 nM (active).
Take `CC(C)(c1ccc(O)c(-c2ccccc2)c1)c1ccc(O)c(-c2ccccc2)c1`: the result was inactive.
The same measure, in the same setting: under `CCOC(=O)OC1=C(c2cc(C)ccc2C)C(=O)NC12CCC(OC)CC2` (configuration not stated) stands “inactive”.
Regarding `CCCSP(=S)(OCC)Oc1ccc(SC)cc1` (configuration not stated), the AC50 is 2140 nM (active).
Take `CN(C1CCCCC1)C1CCCCC1`: the result was inactive.
On the same count and under the same terms, as for `FC(F)OCC(F)(F)C(F)(F)F`, the entry is “inactive”.
Still for that read-out and setting: as for `N#Cc1ccccc1N`, the entry is “inactive”; as for `C[As+](C)(C)CC(=O)[O-]`, “inactive”.
Same read-out and setting: under `O=[N+]([O-])c1ccc(Cl)c([N+](=O)[O-])c1` stands “inactive”.
Turning to `CC(=Cc1ccccc1)[N+](=O)[O-]`, the AC50 was 13700 nM (active).
Regarding `CCOc1ccc(N)cc1`, the outcome was inactive.
